Consider one compound from ChEMBL document CHEMBL2218924, “A broad activity screen in support of a chemogenomic map for kinase signalling research and drug discovery” (Biochem J, 2013).

In assay [1] the target is T1, Ephrin type-B receptor 1 (Homo sapiens) (UniProt P54762).
T1 sequence (whole entry): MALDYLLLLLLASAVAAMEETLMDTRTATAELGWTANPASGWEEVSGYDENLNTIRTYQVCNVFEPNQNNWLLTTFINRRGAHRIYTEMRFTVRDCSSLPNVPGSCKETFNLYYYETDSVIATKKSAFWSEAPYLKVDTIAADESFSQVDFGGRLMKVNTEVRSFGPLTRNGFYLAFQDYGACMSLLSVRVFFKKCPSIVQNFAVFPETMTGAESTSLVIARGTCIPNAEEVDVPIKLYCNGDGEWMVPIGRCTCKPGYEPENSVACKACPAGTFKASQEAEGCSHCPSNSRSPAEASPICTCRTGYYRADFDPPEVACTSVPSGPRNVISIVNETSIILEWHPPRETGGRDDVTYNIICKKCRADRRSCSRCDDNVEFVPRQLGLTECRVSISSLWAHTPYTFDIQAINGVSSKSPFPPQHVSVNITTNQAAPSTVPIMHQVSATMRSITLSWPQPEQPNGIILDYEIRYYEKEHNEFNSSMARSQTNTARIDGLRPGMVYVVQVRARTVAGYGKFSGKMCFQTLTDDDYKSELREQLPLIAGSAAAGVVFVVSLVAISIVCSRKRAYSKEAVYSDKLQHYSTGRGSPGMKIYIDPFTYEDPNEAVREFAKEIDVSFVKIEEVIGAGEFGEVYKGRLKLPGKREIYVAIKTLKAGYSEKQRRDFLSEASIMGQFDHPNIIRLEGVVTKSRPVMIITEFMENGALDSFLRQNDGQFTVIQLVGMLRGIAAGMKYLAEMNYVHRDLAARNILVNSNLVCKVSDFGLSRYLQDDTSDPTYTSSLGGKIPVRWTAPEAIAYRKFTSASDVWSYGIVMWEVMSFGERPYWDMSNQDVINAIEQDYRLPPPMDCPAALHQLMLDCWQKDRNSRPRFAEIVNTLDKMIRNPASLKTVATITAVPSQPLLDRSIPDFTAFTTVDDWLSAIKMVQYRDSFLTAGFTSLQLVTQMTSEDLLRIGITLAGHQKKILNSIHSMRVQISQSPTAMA
The conditions noted are these: at 10 µM.

Assay [2] concerns the target T2, Ephrin type-B receptor 2 (Homo sapiens) (UniProt P29323).
T2 sequence (whole entry): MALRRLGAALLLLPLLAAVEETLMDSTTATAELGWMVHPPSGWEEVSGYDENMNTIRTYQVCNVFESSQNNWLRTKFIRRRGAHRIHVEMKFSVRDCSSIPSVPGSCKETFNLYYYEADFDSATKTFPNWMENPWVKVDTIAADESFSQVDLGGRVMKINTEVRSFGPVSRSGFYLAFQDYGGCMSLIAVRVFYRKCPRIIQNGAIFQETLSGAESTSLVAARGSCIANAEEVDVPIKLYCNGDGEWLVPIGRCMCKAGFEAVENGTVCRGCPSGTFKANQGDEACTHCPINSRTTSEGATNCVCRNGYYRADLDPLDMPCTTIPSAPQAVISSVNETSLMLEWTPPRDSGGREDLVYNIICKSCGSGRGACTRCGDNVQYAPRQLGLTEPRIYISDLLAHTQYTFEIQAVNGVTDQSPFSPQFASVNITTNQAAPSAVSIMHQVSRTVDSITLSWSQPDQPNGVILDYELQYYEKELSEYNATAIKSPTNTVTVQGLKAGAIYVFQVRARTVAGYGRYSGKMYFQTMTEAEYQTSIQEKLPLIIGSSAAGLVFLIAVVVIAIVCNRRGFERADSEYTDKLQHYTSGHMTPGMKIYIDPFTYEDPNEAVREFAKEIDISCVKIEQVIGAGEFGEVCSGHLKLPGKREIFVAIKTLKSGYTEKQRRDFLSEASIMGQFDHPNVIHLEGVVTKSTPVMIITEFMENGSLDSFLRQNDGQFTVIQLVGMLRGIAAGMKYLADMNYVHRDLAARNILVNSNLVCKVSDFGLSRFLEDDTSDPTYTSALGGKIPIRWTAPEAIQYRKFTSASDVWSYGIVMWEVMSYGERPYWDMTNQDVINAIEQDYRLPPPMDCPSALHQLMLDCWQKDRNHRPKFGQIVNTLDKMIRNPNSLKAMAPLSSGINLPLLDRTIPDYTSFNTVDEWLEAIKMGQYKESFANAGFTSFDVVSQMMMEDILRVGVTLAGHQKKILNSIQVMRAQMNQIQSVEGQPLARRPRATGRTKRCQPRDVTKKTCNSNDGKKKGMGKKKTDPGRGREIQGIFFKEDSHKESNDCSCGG
As to conditions: at 1 µM; call rule not given here.

Assay [3] addresses T2, Ephrin type-B receptor 2 (Homo sapiens). As to conditions: at 10 µM.
Assay [4] addresses T3, Ephrin type-B receptor 3 (Homo sapiens) (UniProt P54753).
T3 sequence (whole entry): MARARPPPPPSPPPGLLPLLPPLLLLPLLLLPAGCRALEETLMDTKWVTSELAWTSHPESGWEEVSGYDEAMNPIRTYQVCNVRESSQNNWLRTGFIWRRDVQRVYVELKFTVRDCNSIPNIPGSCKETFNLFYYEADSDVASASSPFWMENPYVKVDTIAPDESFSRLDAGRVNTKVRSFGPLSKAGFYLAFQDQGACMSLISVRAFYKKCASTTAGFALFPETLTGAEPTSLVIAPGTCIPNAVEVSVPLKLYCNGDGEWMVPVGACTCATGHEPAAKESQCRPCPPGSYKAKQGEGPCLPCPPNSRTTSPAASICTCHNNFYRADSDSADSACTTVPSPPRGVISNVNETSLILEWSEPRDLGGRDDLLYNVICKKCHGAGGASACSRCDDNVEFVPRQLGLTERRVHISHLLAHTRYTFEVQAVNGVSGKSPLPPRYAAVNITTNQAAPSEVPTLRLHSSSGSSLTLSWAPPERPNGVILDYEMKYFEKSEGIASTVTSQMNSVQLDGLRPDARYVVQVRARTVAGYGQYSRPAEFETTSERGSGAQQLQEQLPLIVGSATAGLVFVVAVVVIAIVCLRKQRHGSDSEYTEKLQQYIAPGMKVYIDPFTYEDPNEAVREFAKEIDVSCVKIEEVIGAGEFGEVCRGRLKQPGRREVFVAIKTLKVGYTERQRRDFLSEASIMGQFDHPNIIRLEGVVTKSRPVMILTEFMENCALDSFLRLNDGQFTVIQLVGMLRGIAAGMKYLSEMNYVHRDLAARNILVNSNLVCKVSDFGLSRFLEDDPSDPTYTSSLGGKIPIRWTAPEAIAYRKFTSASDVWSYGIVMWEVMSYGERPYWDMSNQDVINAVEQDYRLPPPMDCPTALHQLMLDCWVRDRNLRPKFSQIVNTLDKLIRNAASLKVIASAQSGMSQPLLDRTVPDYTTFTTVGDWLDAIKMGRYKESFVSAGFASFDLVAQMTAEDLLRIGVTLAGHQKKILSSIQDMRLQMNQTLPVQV
The conditions noted are these: at 1 µM.

Assay [5] concerns the target T3, Ephrin type-B receptor 3 (Homo sapiens). As to conditions: at 10 µM.
The target of assay [6] is T4, Ephrin type-B receptor 4 (Homo sapiens) (UniProt P54760).
T4 sequence (whole entry): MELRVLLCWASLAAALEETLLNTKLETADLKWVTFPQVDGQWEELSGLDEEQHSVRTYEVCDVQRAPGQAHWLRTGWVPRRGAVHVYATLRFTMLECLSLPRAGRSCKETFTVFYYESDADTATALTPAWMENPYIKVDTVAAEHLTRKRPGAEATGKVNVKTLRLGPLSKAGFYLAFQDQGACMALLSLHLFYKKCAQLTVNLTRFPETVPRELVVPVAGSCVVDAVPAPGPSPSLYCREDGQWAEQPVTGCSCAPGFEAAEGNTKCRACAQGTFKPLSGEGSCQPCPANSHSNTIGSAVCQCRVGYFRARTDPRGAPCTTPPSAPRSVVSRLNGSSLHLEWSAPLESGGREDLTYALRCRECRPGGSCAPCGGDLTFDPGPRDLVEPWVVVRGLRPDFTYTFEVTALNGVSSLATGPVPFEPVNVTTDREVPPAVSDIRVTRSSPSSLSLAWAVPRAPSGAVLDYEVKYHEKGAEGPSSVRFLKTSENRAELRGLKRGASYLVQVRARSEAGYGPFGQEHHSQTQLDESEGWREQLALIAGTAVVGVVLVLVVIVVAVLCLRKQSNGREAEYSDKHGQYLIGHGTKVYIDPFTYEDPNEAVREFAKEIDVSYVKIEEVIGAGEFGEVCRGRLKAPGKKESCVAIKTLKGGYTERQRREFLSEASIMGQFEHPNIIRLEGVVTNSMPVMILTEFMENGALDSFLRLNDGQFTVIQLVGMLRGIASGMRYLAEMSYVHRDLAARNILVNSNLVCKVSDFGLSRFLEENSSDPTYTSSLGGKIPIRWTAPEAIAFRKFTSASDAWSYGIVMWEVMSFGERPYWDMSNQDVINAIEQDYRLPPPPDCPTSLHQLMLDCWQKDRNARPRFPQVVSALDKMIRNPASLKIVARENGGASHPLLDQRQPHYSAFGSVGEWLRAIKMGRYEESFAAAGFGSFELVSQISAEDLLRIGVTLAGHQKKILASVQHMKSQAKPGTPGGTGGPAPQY
The conditions noted are these: at 1 µM.

The target in assay [7] is T4, Ephrin type-B receptor 4 (Homo sapiens). As to conditions: at 10 µM.
In assay [8] the target is Receptor tyrosine-protein kinase erbB-4 (Homo sapiens) (UniProt Q15303). The conditions noted are these: at 1 µM.
Receptor tyrosine-protein kinase erbB-4 (Homo sapiens), sequence (Q15303 whole entry): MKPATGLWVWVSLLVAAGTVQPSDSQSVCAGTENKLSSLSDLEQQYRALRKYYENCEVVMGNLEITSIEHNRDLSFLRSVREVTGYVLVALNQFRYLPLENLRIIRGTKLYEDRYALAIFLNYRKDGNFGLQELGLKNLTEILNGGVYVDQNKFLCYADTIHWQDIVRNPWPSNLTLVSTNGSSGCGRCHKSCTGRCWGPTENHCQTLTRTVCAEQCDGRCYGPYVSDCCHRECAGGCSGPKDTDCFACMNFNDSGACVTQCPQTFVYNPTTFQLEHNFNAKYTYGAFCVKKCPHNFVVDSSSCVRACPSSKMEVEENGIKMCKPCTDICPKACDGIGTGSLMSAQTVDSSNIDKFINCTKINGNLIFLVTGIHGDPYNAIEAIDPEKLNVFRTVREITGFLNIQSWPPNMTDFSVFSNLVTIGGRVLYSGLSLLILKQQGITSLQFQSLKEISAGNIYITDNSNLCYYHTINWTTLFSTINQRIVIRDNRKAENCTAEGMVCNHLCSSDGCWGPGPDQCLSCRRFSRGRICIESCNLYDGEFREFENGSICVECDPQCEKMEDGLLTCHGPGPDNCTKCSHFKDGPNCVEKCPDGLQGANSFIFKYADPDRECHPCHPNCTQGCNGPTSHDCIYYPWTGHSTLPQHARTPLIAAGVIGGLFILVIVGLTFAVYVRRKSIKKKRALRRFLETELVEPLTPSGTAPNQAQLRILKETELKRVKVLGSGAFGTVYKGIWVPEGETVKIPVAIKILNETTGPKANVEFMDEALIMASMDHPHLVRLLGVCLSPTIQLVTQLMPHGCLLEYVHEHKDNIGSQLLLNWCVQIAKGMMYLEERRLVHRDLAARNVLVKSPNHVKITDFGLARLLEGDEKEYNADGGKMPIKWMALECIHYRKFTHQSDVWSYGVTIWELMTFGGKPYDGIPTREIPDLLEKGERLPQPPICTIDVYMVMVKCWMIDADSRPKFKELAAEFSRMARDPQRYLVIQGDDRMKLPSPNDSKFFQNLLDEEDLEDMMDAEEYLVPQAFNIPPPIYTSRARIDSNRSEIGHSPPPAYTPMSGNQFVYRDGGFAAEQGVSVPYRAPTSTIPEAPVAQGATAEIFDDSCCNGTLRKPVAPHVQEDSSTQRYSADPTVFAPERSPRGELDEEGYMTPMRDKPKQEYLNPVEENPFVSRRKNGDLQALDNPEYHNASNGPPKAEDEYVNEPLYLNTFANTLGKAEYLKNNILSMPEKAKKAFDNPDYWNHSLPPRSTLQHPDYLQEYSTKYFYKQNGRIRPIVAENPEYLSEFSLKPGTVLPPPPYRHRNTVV
The target is the same in assay [9]. As to conditions: at 10 µM.
Assay [10] deals with Focal adhesion kinase 1 (Homo sapiens) (UniProt Q05397). The conditions noted are these: at 1 µM.
Focal adhesion kinase 1 (Homo sapiens), sequence (Q05397 2-1052 limits assumed): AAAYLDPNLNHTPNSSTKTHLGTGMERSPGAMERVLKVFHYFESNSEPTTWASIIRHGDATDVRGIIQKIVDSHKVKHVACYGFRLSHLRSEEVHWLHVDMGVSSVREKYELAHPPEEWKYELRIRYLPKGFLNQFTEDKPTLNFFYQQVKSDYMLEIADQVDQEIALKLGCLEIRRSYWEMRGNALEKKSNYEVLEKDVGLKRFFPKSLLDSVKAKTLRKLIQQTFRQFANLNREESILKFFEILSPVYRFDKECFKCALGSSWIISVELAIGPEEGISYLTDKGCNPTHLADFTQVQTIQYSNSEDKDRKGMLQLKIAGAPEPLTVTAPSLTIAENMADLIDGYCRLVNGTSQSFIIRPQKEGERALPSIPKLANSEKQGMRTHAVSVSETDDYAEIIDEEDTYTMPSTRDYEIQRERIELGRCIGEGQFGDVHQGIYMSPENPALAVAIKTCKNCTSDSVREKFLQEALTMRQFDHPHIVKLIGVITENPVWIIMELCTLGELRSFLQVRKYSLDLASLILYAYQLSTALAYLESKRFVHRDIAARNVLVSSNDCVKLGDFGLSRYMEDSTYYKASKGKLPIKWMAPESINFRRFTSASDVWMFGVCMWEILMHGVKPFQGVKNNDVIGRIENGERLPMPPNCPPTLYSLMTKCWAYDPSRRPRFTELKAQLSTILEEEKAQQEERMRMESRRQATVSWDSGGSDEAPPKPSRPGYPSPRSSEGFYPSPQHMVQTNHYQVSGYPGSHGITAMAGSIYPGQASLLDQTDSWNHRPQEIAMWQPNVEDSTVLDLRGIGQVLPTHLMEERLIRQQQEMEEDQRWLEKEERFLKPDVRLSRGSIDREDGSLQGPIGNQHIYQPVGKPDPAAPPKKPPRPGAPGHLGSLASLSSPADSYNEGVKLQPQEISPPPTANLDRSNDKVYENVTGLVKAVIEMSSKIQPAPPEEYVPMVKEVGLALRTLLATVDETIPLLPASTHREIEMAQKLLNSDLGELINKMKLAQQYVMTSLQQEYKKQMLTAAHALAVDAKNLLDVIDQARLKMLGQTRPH

Turning to `Oc1ccc(Nc2nc(-c3ccc(Cl)cc3)cs2)cc1`, the residual activity in assay [1] was 78%; in assay [2] it was 108%; in assay [3], 109%; in assay [4], 88% (inactive); in assay [5], 95%; in assay [6], 109%. In addition, the residual activity in [7] turned out to be 92%; in assay [8], 132%; in assay [9] it was 128%; in assay [10] it was 108%.
